# Most compounds without a hit are left out; they make up all but 2.6% or so of the library.
# HSP90 inh: blocks HSP90-mediated luciferase refolding in reticulocyte lysate; Rabbit reticulocyte lysate, luciferase refolding luminescence, 3 h; inhibition, % at 5.6 µM; 290,000 tested, 0.91% active; AID 1789;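 active = inhibition above the screen-wide mean plus 3 SD, computed separately per campaign, cut at about 16% in these data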;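 also: 0% = DMSO wells and 100% = 60 µM geldanamycin wells; inhibitors lower the luminescence because luciferase stays unfolded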
# LGR2 inh: blocks bursicon-induced cAMP signaling via Drosophila LGR2; HEK293 LGR2, CRE-luciferase, bursicon-stimulated, 4 h; inhibition, % at 9.99 µM; 380,000 tested, 0.35% active;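 active = drop in luminescence signal, shown as inhibition above about 50% in the replicate tests, limit read from the data, passing the limit was not always enough; inconclusive = probably only some replicates passing the limit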;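 also: agonist challenge used bursicon conditioned medium at about half maximal strength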
# EBV LMP1 NFkB: Epstein-Barr LMP1 NF-kappaB reporter inhibition; LMP1-induced NF-kappaB luciferase reporter cells, luminescence; 350,000 tested, 0.69% active; AID 504558; inhibition, % at 12.5 µM; in the data active = inhibition above about 41%; inconclusive = no clear call, values can overlap the other calls;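 also: 0% = neutral control wells and 100% = reference inhibitor control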
# TWEAK Fn14 block: blocks TWEAK-Fn14 interaction in a reporter cell assay. 360,000 tested, 2% active. AID 1159606. TWEAK-stimulated Fn14 reporter cells, luciferase luminescence, 8 h. inhibition, % at 10 µM; in the data active = inhibition above about 50%
# TROY signal inh: inhibitors of TROY-dependent NF-kB signaling; Q293 LMP1-TROYcd NF-kB luciferase reporter, 4 h; inhibition, % at 10 µM; 360,000 tested, 0.98% active; AID 1347056;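 active = compounds whose plate-normalised and pattern-corrected inhibition of the luciferase reporter signal at the single screening dose is 50% or more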
# aDG glyco act: alpha-DG glycosylation activation | 360,000 tested, 0.22% active | Pro5-aDG cells, alpha-DG glycosylation AlphaScreen (IIH6); 0% Pro5, 100% B10-LARGE cell signal | activation, % at 10 µM;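 active = activation of at least 8% versus controls, or a plate z-score of at least 8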;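 also: Pro5 are CHO cells carrying HIG-tagged alpha-DG that lacks glycosylation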
# * = called active by the depositor; ? = inconclusive; / = no result shown; ! = repeats disagree.
SMILES,HSP90 inh,LGR2 inh,EBV LMP1 NFkB,TWEAK Fn14 block,TROY signal inh,aDG glyco act
COc1ccccc1CN(C)C(=O)c1cc(-c2cccs2)nc2ccccc12,2.2,5.6,2.9,73.5*,30.5,-0.4
CSc1ncc(Cl)c(C(=O)Nc2ccc(C)c(C)c2)n1,-4.0,3.8,1.5,-10.3,-12.8,0.0
CCOC(=O)NC(=O)CSc1nc(C)cc(C(F)(F)F)c1C#N,-1.9,/,-5.9,-0.5,-46.0,-0.3
Cc1ccc(C(=O)CSc2nnc3c4ccccc4nc(C(C)(C)C)n23)cc1,0.2,12.9,-10.4,13.1,51.9*,0.0
O=c1cc[nH]c2ccc(Cl)cc12,-2.0,-8.3,2.2,-4.2,-5.4,0.1
O=S(=O)(CC(CN1CCCCC1)N1CCCCC1)c1ccc2ccccc2c1 (stereo not drawn),-2.3,50.1*,15.3,41.0,-29.6,-0.1
CCCSc1nnc(CSc2nc3ccccc3s2)n1-c1ccccc1,-2.3,/,7.6,18.1,53.1*,0.4
COc1ccc(-c2ccc([C@@H]3[C@@H](CO)N4C(=O)CN(Cc5ccc(F)cc5)C[C@@H]34)cc2)cc1,/,2.1,/,/,/,/
CC(=O)c1cccc(NC(=O)C2Cc3c(-c4ccccc4Oc4ccccc4)ccnc3O2)c1 (stereo not drawn),/,39.6,/,51.4*,47.6,0.0
CCCc1nc(SCC(=O)N2CCC(Cc3ccccc3)CC2)c2c(=O)n(C)c(=O)n(C)c2n1,0.9,16.6*,11.2,60.7*,83.2*,-0.3
C[C@@H]1CCCCO[C@H](CN(C)C(=O)Nc2ccc(F)cc2)[C@H](C)CN([C@H](C)CO)C(=O)c2cc(NC(=O)Cc3ccccc3)ccc2O1,/,-9.2,/,/,/,/
CCN1C(c2ccccc2)C(C)C(=O)C(C)C1c1ccccc1 (stereo not drawn),2.6,/,7.7,83.3*,/,0.2
Cc1ccc(-c2cn(-c3ccccc3)c(SCC(=O)NC3CCS(=O)(=O)C3)n2)cc1C (stereo not drawn),0.4,-59.8,-38.3,20.2,51.9*,0.1
COc1ccc(C(=O)NCC(=O)Nc2ccccc2)cc1OC,-6.2,/,-0.9,59.4*,/,3.4
Cc1ccc(Nc2nc3c(c(=O)[nH]2)CCCC3)cc1,0.4,-37.1,-8.7,-23.3,-32.6,0.0
C[C@@H](NC(=O)C[C@H]1C[C@@H]2c3cc(NC(=O)C4CCC4)ccc3O[C@@H]2[C@H](CO)O1)c1ccccc1,/,-9.5,/,/,/,/
COC(=O)CCC(=O)OC1(C)C(=O)C=C2C=C(C3CC3)N(CC3CC3)C=C2C1=O (stereo not drawn),/,-3.9,50.2*,-5.9,16.3,0.1
CCSC1=C(C#N)C(c2ccc(C)o2)CC(=O)N1 (stereo not drawn),-3.0,14.3,48.7*,-3.1,-13.8,0.0
CO[C@@H]1CN(C)C(=O)c2cc(NC(=O)C3CCC3)ccc2OC[C@@H](C)N(S(=O)(=O)c2ccc(Cl)cc2)C[C@H]1C,/,19.0,/,/,/,/
C[C@@H]1CCCCO[C@@H](CN(C)S(=O)(=O)c2ccc(F)cc2)[C@H](C)CN([C@H](C)CO)C(=O)c2cc(NC(=O)Nc3ccc(C(F)(F)F)cc3)ccc2O1,/,1.6,/,/,/,/
Cc1ccc(S(=O)(=O)c2c(N)n(CCCO)c3nc4ccccc4nc23)cc1,1.2,/,3.3,27.7,64.2*,-0.3
O=C(OC1CCOC1=O)c1ccccc1C(=O)c1ccc(Cl)c([N+](=O)[O-])c1 (stereo not drawn),/,/,-6.1,65.8*,23.0,0.0
CN(C)C(=O)C[C@@H]1CC[C@H]2[C@@H](COC[C@@H](O)CN2S(=O)(=O)c2ccccc2)O1,/,-9.0,/,/,/,/
CCCCc1cc(=O)oc2cc(OCC(=O)NCC3CCC(C(=O)O)CC3)ccc12 (stereo not drawn),0.2,-10.4,8.4,-10.8,-14.5,0.2
Cc1nc2nc(C)n(CCN3CCOCC3)c(=O)c2c(-c2cccc([N+](=O)[O-])c2)c1C(=O)CCCCCCCCCCN1CCC(c2ccccc2)(c2ccccc2)CC1,/,33.2,1.4,95.6*,48.7,-1.0
SMILES,HSP90 inh,LGR2 inh,EBV LMP1 NFkB,TWEAK Fn14 block,TROY signal inh,aDG glyco act
C[C@@H]1CN([C@H](C)CO)C(=O)c2cccc(NS(=O)(=O)c3ccc(F)cc3)c2O[C@H]1CN(C)S(=O)(=O)c1ccc(Cl)cc1,/,-4.4,/,/,/,/
Cc1nc(SCc2nc3cc(Cl)c(F)cc3[nH]2)c2oc3ccccc3c2n1,/,17.6,18.7,53.2*,5.6,0.9
CC(Nc1nc(-c2ccc(Cl)cc2)cs1)c1nc2cc(Cl)c(N3CCCCC3)cc2n1CCOCCO (stereo not drawn),/,?,7.4,53.9*,40.0,1.5
O=C(CSc1nnc(-c2ccccc2)o1)c1ccc2c(c1)OCCO2,-4.8,/,-9.0,20.4,58.7*,-0.1
C=C1C(=O)OC2C1CCC(C)=C1C(=O)C3OC3(C)C12 (stereo not drawn),/,98.7*,25.5,95.0*,40.8,0.1
S=C(NCc1ccccn1)Nc1cccc(Cl)c1,-2.5,-38.7,-14.4,-6.1,-22.2,0.7
CCNC(=O)C[C@H]1C=C[C@@H](NC(=O)C2CCOCC2)[C@@H](CO)O1,/,-6.4,/,/,/,/
COC(=O)c1ccc(-c2nc(-c3cccs3)no2)cc1,5.1,83.7*,23.6,92.1*,64.2*,0.2
CN(C)C(=O)CSc1cccc2cccnc12,-4.1,/,-36.9,96.2*,6.5,-0.4
O=C(CCCOc1ccccc1)N1CCN(c2ccccn2)CC1,10.9,/,-11.8,70.5*,29.6,0.2
COc1ccc(-c2nc3ccccc3c(C(=O)Nc3ccc(S(=O)(=O)Nc4cc(C)on4)cc3)c2C)cc1,-1.5,/,50.5*,50.8*,19.0,-0.2
Cc1ccc(S(=O)(=O)Nc2cccc3c2O[C@H](CN(C)S(=O)(=O)c2cccs2)[C@H](C)CN([C@@H](C)CO)C3=O)cc1,/,2.9,/,/,/,/
Cc1ccc(NC(=O)/C=N/OCC(=O)NCc2ccccc2Cl)cc1,1.6,9.6,48.2*,-21.1,-11.1,-0.1
CC(=O)Nc1ccc(NC(=O)C(C)OC(=O)/C=C/c2cnc3ccccc3n2)cc1 (stereo not drawn),0.2,-9.1,-24.1,23.9,-7.9,0.5
CCCC#Cc1cnc2c(c1)C(=O)N([C@H](C)CO)C[C@H](C)[C@H](CN(C)C(=O)c1ccc(F)cc1)O2,/,0.5,/,/,/,/
C[C@@H]1CN([C@H](C)CO)C(=O)c2cccc(NC(=O)c3ccncc3)c2O[C@H]1CN(C)Cc1ccccc1,/,9.0,/,/,/,/
CN(C)c1ccc(NC(=O)c2cccc(C(=O)Nc3ccc(N(C)C)cc3)n2)cc1,-2.9,-15.0,4.3,50.6*,11.4,-0.8
COc1ccc2c3c(n(C)c2c1)[C@@H](CO)N(CC1CC1)CC31CCN(S(=O)(=O)c2cn(C)cn2)CC1,/,-11.3,/,/,/,/
O=C([C@@H]1[C@@H](CO)[C@@H]2Cn3c(ccc(C4=CCCC4)c3=O)[C@H]1N2)N1CCCCC1,/,-6.5,/,/,/,/
COc1cc2oc(=O)cc(-c3ccc(-c4ccc(N(C)C)cc4)cc3)c2c(OC)c1OC,/,4.2,42.3*,91.7*,71.3*,-0.3
COc1ccc(NS(=O)(=O)c2ccc(N/N=C(\C)c3ccncc3)c([N+](=O)[O-])c2)cc1,-1.6,22.1,21.2,73.9*,37.4,2.1

# Compound activity deposited in PubChem BioAssay by several laboratories.
